Measured values from PubChem BioAssay.
A number with no mark means an inactive call. The rule behind the calls is not given here. Where a SMILES comes first, the peptide text is derived from it. The star is where a group is joined. Boc = CC(C)(C)OC(=O)*

System: Botulinum neurotoxin type F light chain protease (Clostridium botulinum)
Assay: Botulinum neurotoxin type F light chain protease inhibition, multiplex microsphere flow cytometry, validation set (AID 588459)
Conditions: multiplex microsphere protease substrate cleavage assay, at 10 µM, hits give high values

SMILES	inhibition [%]
CN1CCN(C2=Nc3cc(Cl)ccc3Nc3ccccc32)CC1	-0.2
CC[N+](C)(C)c1cccc(O)c1	1.7
Cc1ccc(C(=O)O)cc1NC(=O)c1cccs1	-1.2
CC(C)Oc1ccc(C(CC(=O)O)c2ccc(F)cc2)cc1 (stereo not given)	5.2
Cc1cc(-c2nn(-c3ccccc3F)cc2CN2CCCC(O)C2)c(C)s1 (stereo not given)	3
COc1ccc2[nH]c3c(c2c1)CCNC3C1CC=C(C)CC1 (stereo not given)	-1.7
CC(C)(C)OC(=O)N1CCCC1C(=O)NC(Cc1ccccc1)C(=O)O (stereo not drawn) (Boc-Pro-Phe-OH; configuration not given here)	-2.1
O=C(/C=C/c1c[nH]c2ccccc12)c1cccc2ccccc12	5.1
CC(C)C[C@H]1C(=O)N2CCC[C@H]2[C@]2(O)O[C@](NC(=O)[C@@H]3C=C4c5cccc6[nH]c(Br)c(c56)CC4N(C)C3)(C(C)C)C(=O)N12 (stereo not given in full)	5.1
COc1ccc(C)cc1S(=O)(=O)Nc1ccc(F)cc1	1.1
CC12CCC(C(=O)NCc3ccccn3)(OC1=O)C2(C)C (stereo not given)	-1.4
CCC(=O)c1ccc(O)cc1	1.2
Cc1cccc(C)c1NS(=O)(=O)c1ccc(NC(=O)c2ccc(Cl)c([N+](=O)[O-])c2)cc1	2.3
O=C(NCCN1CCCCC1)c1c(O)c2ccccc2[nH]c1=O	3.5
S=C(NCc1ccccc1)NCc1cccc(CNC(=S)NCc2ccccc2)c1	-0.9
